From PubChem BioAssay
BoNT-A LC inh2 = inhibitors of Botulinum neurotoxin A light chain protease; multiplex microsphere protease substrate cleavage, flow cytometry; inhibition, % at 10 µM; hit rate 0.17% among 360,000; AID 588499
Anthrax LF inh2 = anthrax lethal factor protease inhibition; AID 588501; hit rate 0.12% among 360,000; multiplex microsphere protease cleavage assay, LF; inhibition, % at 10 µM
BoNT-F LC inh = inhibitors of Botulinum neurotoxin F light chain protease | Multiplex microsphere protease cleavage assay, flow cytometry | inhibition, % at 10 µM | hit rate 0.22% among 360,000; in the data active = inhibition above about 35%, passing the limit was not always enough; inconclusive = no clear call, values can overlap the other calls
Autofluor counter = compound fluorescence in toxin protease inhibitor counterscreen; compound autofluorescence counterscreen, microsphere flow cytometry; hits give high values; AID 624483; hit rate 3.1% among 360,000; fluorescence intensity (test concentration not listed); in the data active = fluorescence intensity above about 16000; inconclusive = no clear call, values can overlap the other calls
Vc quorum ag = inducers of Vibrio cholerae quorum light production without autoinducers. activation, % at 18.7 µM. V. cholerae BH1578 lux reporter, luminescence, 6 h. AID 588436. hit rate 0.16% among 350,000; in the data active = activation mostly above about 9.7%, no sharp cut-off; inconclusive = no clear call, values can overlap the other calls; inactive = mostly below about 3.7%
Hits are given with their value. The list is not random: actives were taken first. Their share in the collection is about 3.5%. Cut-off read from the data, not from the text of the source, unless noted: active = inhibition above about 30%; inconclusive = no clear call, values can overlap the other calls; inactive = below that.

What do the screens show for `O=S(=O)(Nc1cccc2ccccc12)c1ccccc1`?
BoNT-A LC inh2: inactive; Anthrax LF inh2: inactive; BoNT-F LC inh: inactive; Autofluor counter: inactive; Vc quorum ag: inactive

Results for Cc1occc1-c1nnc(SCC(=O)Nc2nc3ccccc3s2)o1 ?
BoNT-A LC inh2: inactive; Anthrax LF inh2: inactive; BoNT-F LC inh: inactive; Autofluor counter: 19093; Vc quorum ag: inactive

Results for CCN(CC)C(=O)Cn1cc(C(=O)C(=O)Nc2ccc3c(c2)OCCO3)c2ccccc21 ?
BoNT-A LC inh2: inactive; Anthrax LF inh2: inactive; BoNT-F LC inh: inactive; Autofluor counter: inactive; Vc quorum ag: inactive

What do the screens show for `O=C(NC1(C(F)(F)F)C(=O)Nc2c1c(=O)[nH]c(=O)n2Cc1ccccc1)c1ccc(Cl)cc1Cl` (stereo not drawn)?
BoNT-A LC inh2: inactive; Anthrax LF inh2: inactive; BoNT-F LC inh: inactive; Autofluor counter: 16727; Vc quorum ag: inactive

What do the screens show for `Cn1c(=O)cc(OCCCC(=O)Nc2cccnc2)c2ccccc21`?
BoNT-A LC inh2: inactive; Anthrax LF inh2: inactive; BoNT-F LC inh: inactive; Autofluor counter: 23694; Vc quorum ag: inactive

How did COC(=O)c1c(NC(=O)CN2CCN(Cc3ccc4c(c3)OCO4)CC2)sc(C)c1C do in these assays?
BoNT-A LC inh2: inactive; Anthrax LF inh2: inactive; BoNT-F LC inh: inactive; Autofluor counter: inconclusive

Results for CC(=NNC(=S)N1CC2CCC(CC2)C1)c1cnccn1 ?
BoNT-A LC inh2: 40; Anthrax LF inh2: 54; BoNT-F LC inh: 59; Autofluor counter: inactive; Vc quorum ag: inactive

Results for COc1ccc(N2C(=O)CSC23C(=O)N2c4c(cccc43)C(C)=CC2(C)C)cc1 (stereo not drawn) ?
BoNT-A LC inh2: inactive; Anthrax LF inh2: inactive; BoNT-F LC inh: inactive; Autofluor counter: 16577; Vc quorum ag: inactive

How did Cn1c(=O)c2c(nc(CN3CCC(Cc4ccccc4)CC3)n2CCN2CCOCC2)n(C)c1=O do in these assays?
BoNT-A LC inh2: inactive; Anthrax LF inh2: inactive; BoNT-F LC inh: inactive; Autofluor counter: 27251; Vc quorum ag: inactive

Results for CN(C)S(=O)(=O)NCCNC(=O)c1cc(OCC(F)(F)F)ccc1OCC(F)(F)F ?
BoNT-A LC inh2: inactive; Anthrax LF inh2: inactive; BoNT-F LC inh: inactive; Autofluor counter: inactive; Vc quorum ag: inactive

Results for Cc1ccccc1C(=O)Nc1c(-c2cccs2)c(=O)c2ccccc2n1C ?
BoNT-A LC inh2: inactive; Anthrax LF inh2: inactive; BoNT-F LC inh: inactive; Autofluor counter: inactive; Vc quorum ag: inactive

What do the screens show for `O=C(CN1CCCCCC1)Nc1ccccc1F`?
BoNT-A LC inh2: inactive; Anthrax LF inh2: inactive; BoNT-F LC inh: inactive; Autofluor counter: inactive; Vc quorum ag: inactive

How did O=C1OCCC1Sc1nnc(-c2cccc(Br)c2)o1 (stereo not drawn) do in these assays?
BoNT-A LC inh2: inactive; Anthrax LF inh2: inactive; BoNT-F LC inh: inactive; Autofluor counter: 20056; Vc quorum ag: inactive

What do the screens show for `O=C(O)Cn1nnc(-c2cccs2)n1`?
BoNT-A LC inh2: inactive; Anthrax LF inh2: inactive; BoNT-F LC inh: inactive; Autofluor counter: inactive; Vc quorum ag: inactive

What do the screens show for `Cc1cn2c(-c3cccnc3)nnc2s1`?
BoNT-A LC inh2: inactive; Anthrax LF inh2: inactive; BoNT-F LC inh: inactive; Autofluor counter: 19239; Vc quorum ag: inactive

How did CCOC(=O)C1CCCN(C(=O)CCc2ccccc2)C1 (stereo not drawn) do in these assays?
BoNT-A LC inh2: inactive; Anthrax LF inh2: inactive; BoNT-F LC inh: inactive; Autofluor counter: inactive; Vc quorum ag: inactive

Results for COC(=O)Nc1sccc1C(=O)Nc1sccc1C(=O)OC ?
BoNT-A LC inh2: inactive; Anthrax LF inh2: inactive; BoNT-F LC inh: inactive; Autofluor counter: inactive; Vc quorum ag: inactive

Results for COc1ccc(OC)c(C2=Nn3c(nnc3-c3cccc(OC(C)C)c3)SC2)c1 ?
BoNT-A LC inh2: inactive; Anthrax LF inh2: inactive; BoNT-F LC inh: inactive; Autofluor counter: 16655; Vc quorum ag: inactive

What do the screens show for `O=C(c1ccco1)N1CCN(C(=O)c2ccco2)CC1`?
BoNT-A LC inh2: inactive; Anthrax LF inh2: inactive; BoNT-F LC inh: inactive; Autofluor counter: inactive
